The values that follow come from PubChem BioAssay (NCATS).

A short description of test [1]: P-glycoprotein substrates identified in KB-8-5-11 adenocarcinoma cell line, qHTS therapeutic library screen (AID 1346987). For activity change, negative = cytotoxicity: series mostly up to about 44 µM. Note: nearly all actives have a fitted effect of over 65% in size. Note: potency is the fitted concentration of half-maximal effect. In a few lines:
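In this qHTS, P-gp-rich KB-8-5-11 cells received library compounds across a concentration range. Viability was quantified by luminescence after 72 h at 37 degree C.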

Test [2] can be described thus: qHTS assay for small molecule antagonists of the retinoid-related orphan receptor gamma (ROR-gamma) signaling pathway - cell viability counter screen (AID 720652; active = well fitted curve in the direction sought with a large enough effect in the repeat runs; an effect the other way counts as inactive or inconclusive;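 note: CHO reporter cells with doxycycline-induced ROR-gamma expression; series mostly up to about 92 µM; compound exposure lasted 16 hr before ATP read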). In a few lines: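 CHO RORE-LUC/TET-ROR line, 1,000 cells/well, 37 C 5% CO2 5 hr; cpd or DMSO + doxycycline induction, 16 hr. CellTiter-Glo, 30 min RT, luminescence = ATP content.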
For orientation: Quantitative high-throughput screening tests each substance at several concentrations.

Test [3] is described as follows: qHTS assay for small molecule agonists of the antioxidant response element (ARE) signaling pathway measured by Nrf2-dependant transcriptional activity - cell viability counter screen (AID 720653; active = well fitted curve in the direction sought with a large enough effect in the repeat runs; an effect the other way counts as inactive or inconclusive). The conditions noted are these: ARE-bla HepG2 viability, CellTiter-Glo ATP luminescence, 16 h; active compounds read low. In a few lines:
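ARE-bla HepG2 cells treated with compounds for 16 h at 37C; this counter screen measures viability as intracellular ATP by CellTiter-Glo luminescence after 30 min at room temperature.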

A short description of test [4]: qHTS Assay for Identifying Gametocytocidal Compounds (AID 743244).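 For max response: actives lower the fluorescent signal which means gametocytes are killed.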 Note: potency is the fitted concentration of half-maximal effect. The conditions noted are these: P. falciparum 3D7 stage III-V gametocytes, alamarBlue, 72 h; max response: active compounds read low. The text has this:
Malaria cases and deaths have dropped 50% in 29 countries since 2000 due to the combined effects of long-lasting insecticidal bednets, indoor residual spraying, and artemisinin-based combination therapies (ACTs). This success has raised hopes for malaria eradication and consequently stimulated interest in developing new reagents that block gametocyte transmission such as novel and safe gametocytocidal drugs. However, previous drug development efforts have focused primarily on the asexual parasites that cause symptoms, but not malaria transmission. Consequently, patients can remain infectious for weeks after the clearance of asexual parasites and clinical symptoms. To be transmitted from person to person via a mosquito, the parasites must switch from asexual to sexual development and produce male and female gametocytes. Malaria gametocytes consist of five stages (I, II, III, IV and V). The late stage gametocytes (III, IV and V) are difficult to be cultured in vitro and the long lifespan of mature gametocytes allows them being transmitted from host to mosquitoes unless they are completely eliminated by gametocytocidal agents. […] Within live cells, the nonfluorescent resazurin is reduced to resorufin, a bright red fluorescence dye. Fluorescence decreases upon treatment of gametocytocidal compounds. […]

Test [5] is described as follows: qHTS assay for cell viability of HEK293 cells (AID 743288). Note: nearly all actives have a fitted effect of over 50% in size. The conditions noted are these: ATP luminescence (CellTiter-Glo), 18 h, active compounds read low. Put shortly: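 Steps: plate 2,000 parental HEK293 cells per well; incubate ≥5 h, 37 C; add compounds in DMSO; incubate 18 h, 37 C; add CellTiter-Glo; wait 30 min at room temperature; read luminescence.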
A short description of test [6]: qHTS assay for cell viability of the p53RE-bla HCT-116 cell line (AID 743292). Note: nearly all actives have a fitted effect of over 55% in size. Put shortly: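 In this qHTS counter-screen, metabolically competent p53RE-bla HCT-116 cells were counted via their ATP content. Compounds were applied for 16 h at 37 C and luciferase-coupled luminescence was measured.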
The nature of test [7]: NS1 protein of Zika virus - qHTS assay to identify small molecule inhibitors in human HEK 293 cells (AID 1347053). Note: nearly all actives have a fitted effect of over 55% in size. Note: potency is the fitted concentration of half-maximal effect. In a few lines: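 Compound-treated (1 h pre-infection) HEK 293 cells infected with ZIKV MR766, MOI = 0.5; after 24 h at 37 C, NS1 read by TR-FRET; data normalized to uninfected and infected controls.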
A short description of test [8]: qHTS assay for small molecule agonists of the antioxidant response element (ARE) signaling pathway measured by Nrf2-dependant transcriptional activity (AID 720636; active = well fitted curve in the direction sought with a large enough effect in the repeat runs; an effect the other way counts as inactive or inconclusive;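 note: HepG2 cells with an ARE-driven luciferase reporter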). Put shortly: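 We exposed ARE-luc HepG2 cells, seeded in assay medium with 1% dialyzed FBS and allowed 6 hr to adhere, to test compounds overnight (16 hr, 37 C) before measuring luciferase with ONE-Glo.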

Test [9] can be described thus: qHTS of pediatric cancer cell lines to identify multiple opportunities for drug repurposing: Primary screen for TC32 cells (AID 1347089). Note: nearly all actives have a fitted effect of over 60% in size. Put shortly: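 TC32 cells, 500-1,000/well in growth medium, compound-treated 48 h at 37 °C; viability from CellTiter-Glo luminescence. Primary screen: MIPE 11-point (0.78 nM–46 µM final), NPC 8-point (0.59 nM–46 µM final); confirmatory at 11-point dilutions.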

Records with an inconclusive call do not appear. Entries that show only a call come without a potency. Unmarked numbers belong to inactive results. Activity calls are given as the source filed them. Unless noted, calls come from the whole dose curve; as a rule, active = well fitted curve in the direction sought with a large enough effect; inconclusive = small, poorly fitted or top-dose-only effect, or another doubt; inactive = no such curve, though single readings can be large; an effect the other way counts as inactive or inconclusive.

Turning to `Nc1nc2c(c(=O)[nH]1)C[C@@H](CCc1ccc(C(=O)N[C@@H](CCC(=O)O)C(=O)O)cc1)CN2`, the Potency in test [1] is 58 nM (active).

As for `COc1ccc(F)cc1-c1cc(NC(=O)[C@@H]2CCCNC2)ncc1Cl`, the Potency in test [1] was 326 nM (active).

For the molecule `CCC1C(=O)N(C)c2cnc(Nc3ccc(C(=O)NC4CCC(N5CCN(CC6CC6)CC5)CC4)cc3OC)nc2N1C(C)C` (stereo not given), the Potency in test [1] was 291 nM (active).

Regarding `COc1c2c(c(C)c3c1C(=O)OC3)OC1(C)CC(O)C34OC(OC)(CC(OC(C)=O)C3(C)C1C2)OC4(C)C` (stereo not given), the Potency result in test [1] is “inactive”.

Take `CC1OC2OC(=O)C3(C)CC4=C(CO)C5=C(CC(=O)C4(C)C(C1=O)C23)C(C)(C)OC(=O)C5` (stereo not given): the Potency result in test [1] is “inactive”.

Take `C[C@@H]1O[C@@H](O[C@@H]2[C@@H](O)[C@H](O[C@H]3[C@H](O[C@H]4CC[C@@]5(C)C(CC[C@]6(C)C5CC=C5[C@@H]7CC(C)(C)CC[C@]7(C(=O)O[C@@H]7O[C@H](CO)[C@@H](O)[C@H](O)[C@H]7O[C@@H]7O[C@@H](C)[C@H](O[C@@H]8O[C@@H](C)[C@H](O)[C@@H](O)[C@H]8O)[C@@H](O)[C@H]7O)CC[C@]56C)[C@@]4(C)CO)O[C@H](C(=O)O)[C@@H](O)[C@@H]3O)O[C@H](CO)[C@H]2O)[C@H](O)[C@H](O)[C@H]1O` (stereo not given in full): in test [1], the activity change, negative = cytotoxicity is 9.26% [at 9.29 µM].

For the molecule `Cc1ccc(N)cc1O`, the call in test [2] and in test [6] was inactive. For the same molecule, the max response in [3] is -11.4%; in test [5] it was 3.99%. Moreover, the Potency in test [4] and in [7] was 31600 nM (active) in each case. The Potency result in test [1] was “inactive”.

Take `Nc1ccccc1N`: the max response in test [3] is 1.96%. Besides, the result in test [6] was inactive. Besides, the Potency entry in [1] and in [7] was “inactive” in each case.

Consider `CC(=O)O[C@H]1C(=O)[C@@]2(C)[C@H]([C@H](OC(=O)c3ccccc3)[C@]3(O)C[C@H](OC(=O)[C@H](O)[C@@H](NC(=O)c4ccccc4)c4ccccc4)C(C)=C1C3(C)C)[C@]1(OC(C)=O)CO[C@@H]1C[C@@H]2O`, for which the molecule was classed as inactive in [8] and in test [6]. Further, the values for the max response in test [3], in test [4] and in [5] were -7.37%, -7.34% and -10.4%, respectively. The Potency in [1] is 873 nM (active).

Consider `O=C(O)c1c(O)c(-c2ccccc2)nc2ccccc12`, for which the Potency result in [7] is “inactive”. Besides, the molecule was called inactive in test [9].

With `CC1(C)CC[C@]2(C(=O)O[C@@H]3O[C@H](CO)[C@@H](O)[C@H](O)[C@H]3O)CC[C@]3(C)C(=CCC4[C@@]5(C)CC[C@H](O[C@@H]6O[C@H](C(=O)O)[C@@H](O)[C@H](O)[C@H]6O)C(C)(C)C5CC[C@]43C)C2C1` (stereo not given in full), the outcome in test [1] was “inactive [at 9.29 µM]”.

`C/C=C(\C)C(=O)O[C@@H]1CC2[C@@H](CC=C3C[C@@H](O[C@H]4C[C@H](OC)[C@H](O[C@H]5C[C@H](OC)[C@H](O[C@@H]6O[C@H](C)[C@@H](O[C@H]7C[C@H](OC)[C@H](O[C@@H]8O[C@H](CO)[C@@H](O)[C@H](O)[C@H]8O)[C@@H](C)O7)[C@H](OC)[C@H]6O)[C@@H](C)O5)[C@@H](C)O4)CC[C@@]32C)[C@@]2(O)CC[C@H](C(C)=O)[C@@]12C` (stereo not given in full): in test [1], the outcome is “inactive [at 9.29 µM]”.

Regarding `COc1ccc(-c2cnc(-c3cccc4c3-c3ccccc3C4=O)o2)cc1`, in test [1], the Potency was 89.3 nM (active).

Consider `Cc1ccc(NC(=O)C(=O)NC2CC(C)(C)NC(C)(C)C2)cc1`, for which the Potency entry in test [1] is “inactive”.

With `O=C(O)c1ccccc1NCCc1ccccc1`, in test [7], the Potency result is “inactive”. Further, the result in test [9] was inactive.

As to `COC(=O)CC(C)(O)CC(=O)OCc1ccc(O[C@@H]2O[C@H](CO)[C@@H](O)[C@H](O)[C@H]2O)cc1` (stereo not given in full), in test [1], the Potency entry was “inactive”.

For the molecule `CC(Cc1cc2c(c(C(N)=O)c1)N(CCCO)CC2)NCCOc1ccccc1OCC(F)(F)F` (stereo not given), the Potency entry in [1] is “inactive”.

Regarding `CC1=CC(=O)C2C(C)(C)CCC[C@]2(C)[C@H]1CO` (stereo not given in full), the Potency result in test [1] was “inactive”.

With `CC1=CC(=O)CC(C)(C)C1/C=C/C(C)O[C@@H]1O[C@H](CO)[C@@H](O)[C@H](O)[C@H]1O[C@@H]1OC[C@](O)(CO)[C@H]1O` (stereo not given in full), the Potency result in test [1] was “inactive”.

Turning to `CC1(C)CC(=O)C2=C(C1)NC(=S)NC2c1cccc(O)c1` (stereo not given), the Potency in [1] was 5800 nM (active).

For `O=C1CCC(c2ccccc2)(C2CCN(Cc3ccc(I)cc3)CC2)C(=O)N1` (stereo not given), the Potency result in [1] was “inactive”.

For `Cc1oc2ccccc2c1CNC(=O)NCc1cccs1`, the Potency entry in test [1] is “inactive”.

In the case of `C=CC(C)(O)CC[C@H]1C(=C)CCC2[C@](C)(C(=O)O)CCC[C@@]21C` (stereo not given in full), the Potency result in [1] is “inactive”.

As for `C/C(=C\CC[C@@H](C)[C@H]1CC(O)[C@@]2(C)C3CC[C@H]4C(C)(C)[C@@H](OC5OCC(O)C(O)C5OC5OC(CO)C(O)C(O)C5O)CC[C@@]45C[C@@]35CC(O)[C@]12C)C(=O)O` (stereo not given in full), in [1], the Potency entry was “inactive”.
